In PubChem BioAssay (Tox21) one finds Potency data, which are given here for 38 molecules.

Values joined by “and” are separate entries in the source; they are usually repeats but may differ in a detail not shown here. Equal values may be shown once. Results filed as inconclusive are left out. A call without a number means that no potency is given here. Some structures have more than one record in an assay (separate samples or runs), and their calls can disagree. Active and inactive are the calls of the source. The call rests on the fitted dose curve; in most records, active means well fitted curve in the direction sought with a large enough effect in the repeat runs; inconclusive means weak or mixed curves; inactive means no such curve, though single readings can be large; an effect the other way counts as inactive or inconclusive.

The first assay can be described thus: qHTS RealTime-Glo MT Cell Viability Assay in HEK293 cells - 24 hour (AID 1224886). Further: nearly all actives have a fitted effect of over 50% in size. Further: potency means the concentration at half of the fitted maximal effect. Particulars: RealTime-Glo luminescence; series mostly up to 76.8 µM. In outline:
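Luminescence generated by NanoLuc from substrate produced by living HEK293 cells served as the viability signal. Each value reflects the reading at its stated time point during continuous 40 h compound exposure at 37 C.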
Take `CCCCCCCC(=O)O`: the Potency entry was “inactive”.
On the same count and under the same terms, as for `CCCCCC(C)=O`, the entry is “inactive”; as for `COc1cc(NC(=O)CC(C)=O)c(OC)cc1Cl`, “inactive and 21.9 µM (active)”; as for `COCN(COC)c1nc(N(COC)COC)nc(N(COC)COC)n1`, “inactive”.
Same read-out and setting: the result for `Brc1ccc(Oc2ccc(Br)cc2)cc1` reads “inactive”; that for `CCOC(=O)c1ccc(O)cc1`, “inactive”.
Same read-out and setting: as for `Oc1ccc(Cc2ccccc2O)cc1`, the figure is 12.3 µM (active); as for `COC(=O)/C=C\C(=O)OC`, “inactive”; as for `Cc1ccc([N+](=O)[O-])cc1N`, “inactive”.
Consider `CCOC(=O)CC(=O)OCC`, for which the Potency result was “inactive”.
The same measure, in the same setting: the result for `OCC(O)CS` (stereo not given) reads “inactive”; that for `Cc1ccc(Cl)cc1`, “inactive”.
Still for that read-out and setting: the result for `O=c1n(CCCN2CCN(c3cccc(Cl)c3)CC2)nc2ccccn12` reads 13.8 µM (active) and 16.9 µM (active); that for `Nc1cccc(N)n1`, “inactive”; that for `CC1(C)C(=O)N(Cl)C(=O)N1Cl`, “inactive”.
The same measure, in the same setting: the result for `Cc1nnc(NS(=O)(=O)c2ccc(N)cc2)s1` reads “inactive”; that for `CS(=O)(=O)c1ccc(Cl)cc1`, “inactive”.
Consider `Cc1ccccc1C=O`, for which the Potency result is “inactive”.
Same read-out and setting: as for `N#CCC(=O)O`, the entry is “inactive”; as for `OCc1ccc(Cl)cc1Cl`, “inactive”.

The nature of another assay: qHTS RealTime-Glo MT Cell Viability Assay in HEK293 cells - 8 hour (AID 1224887). Further: nearly all actives have a fitted effect of over 50% in size. Further: potency means the concentration at half of the fitted maximal effect. The following applies: RealTime-Glo luminescence; series mostly up to 76.8 µM. In a few lines: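 Real-time viability in HEK293: signal arises when living cells convert a prosubstrate for NanoLuc in the medium, so luminescence tracks viable cell number. Compound (23 nL, DMSO) added 5 h post-seeding; kinetic reads at 0–40 h, 37 C.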
For the molecule `CCCCC(=O)O`, the Potency result was “inactive”.
Same read-out and setting: the result for `CC(O)CNCC(C)O` (stereo not given) reads “inactive”; that for `CC(C)c1ccc(C(C)C)cc1`, “inactive”.
On the same count and under the same terms, as for `NC1CCCCC1N` (stereo not given), the entry is “inactive”; as for `CCCOCC(C)O` (stereo not given), “inactive”; as for `Cc1ccc(C)c(S(=O)(=O)O)c1`, “inactive”.
Regarding `CCCCCCCCO`, the Potency entry was “inactive”.
Same read-out and setting: the result for `C=CC(=O)NCOCCCC` reads “inactive”.
Still for that read-out and setting: as for `O=C1C(N(CO)C(=O)NCO)N(CO)C(=O)N1CO` (stereo not given), the entry is “inactive”; as for `NCCNCCNCCN`, “inactive”.
Still for that read-out and setting: the result for `COc1ccc(N)c(OC)c1` reads “inactive”; that for `O=C(Cl)c1ccc(C(=O)Cl)cc1`, “inactive”; that for `CC(=O)OC(C)(C)C1CC=C(C)CC1` (stereo not given), “inactive”.
On to `CC(=O)OCCC(C)C`, for which the Potency entry is “inactive”.
Turning to `CO[Si](CCCNCCN)(OC)OC`, the Potency result is “inactive”.
Same read-out and setting: as for `CCn1cc(C(=O)O)c(=O)c2cc3c(cc21)OCO3`, the entry is “inactive”; as for `CC1(C)[C@@H](O[C@H]2O[C@H](C(=O)O)[C@@H](O)[C@H](O)[C@H]2O[C@@H]2O[C@H](C(=O)O)[C@@H](O)[C@H](O)[C@H]2O)CC[C@]2(C)[C@H]3C(=O)C=C4[C@@H]5C[C@@](C)(C(=O)O)CC[C@]5(C)CC[C@@]4(C)[C@]3(C)CC[C@@H]12`, “inactive”; as for `CCCCCCCC(=O)O`, “inactive”.
Still for that read-out and setting: as for `CCCCCC(C)=O`, the entry is “inactive”; as for `COc1cc(NC(=O)CC(C)=O)c(OC)cc1Cl`, “inactive”; as for `COCN(COC)c1nc(N(COC)COC)nc(N(COC)COC)n1`, “inactive”.
The same measure, in the same setting: the result for `Brc1ccc(Oc2ccc(Br)cc2)cc1` reads “inactive”.
For `O=C(NCC1CCCCN1)c1cc(OCC(F)(F)F)ccc1OCC(F)(F)F` (stereo not given), the Potency entry was “inactive”.
As to `CCOC(=O)c1ccc(O)cc1`, the Potency entry was “inactive”.
The same measure, in the same setting: the result for `COC(=O)/C=C\C(=O)OC` reads “inactive”.
Consider `Cc1ccc([N+](=O)[O-])cc1N`, for which the Potency result is “inactive”.
Same read-out and setting: the result for `CCOC(=O)CC(=O)OCC` reads “inactive”; that for `OCC(O)CS` (stereo not given), “inactive”; that for `Cc1ccc(Cl)cc1`, “inactive”.
Same read-out and setting: the result for `O=c1n(CCCN2CCN(c3cccc(Cl)c3)CC2)nc2ccccn12` reads 11 µM (active) and 10.7 µM (active); that for `Nc1cccc(N)n1`, “inactive”.
Still for that read-out and setting: the result for `CC1(C)C(=O)N(Cl)C(=O)N1Cl` reads “inactive”.
In the case of `Cc1nnc(NS(=O)(=O)c2ccc(N)cc2)s1`, the Potency result was “inactive”.
On the same count and under the same terms, the result for `CS(=O)(=O)c1ccc(Cl)cc1` reads “inactive”; that for `Cc1ccccc1C=O`, “inactive”; that for `N#CCC(=O)O`, “inactive”.
On the same count and under the same terms, the result for `OCc1ccc(Cl)cc1Cl` reads “inactive”.

A further assay is described as follows: A CellTox Green Cytotoxicity Assay to monitor cytotoxicity in HEK293 cells - 16 hour (AID 1224888). Further: nearly all actives have a fitted effect of over 35% in size. The following applies: CellTox Green fluorescence; series mostly up to 76.8 µM. In a few lines:
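Cells (HEK293, 600/well) and dye reagent are dispensed together. After 5 h at 37 C, 23 nL compound is pinned in. Plates stay at 37 C for 40 h with fluorescence read at 0h, 8h, 16h, 24h, 32h and 40h.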
For `CCCCC(=O)O`, the Potency result is “inactive”.
Still for that read-out and setting: the result for `CC(O)CNCC(C)O` (stereo not given) reads “inactive”.
The same measure, in the same setting: the result for `CC(C)c1ccc(C(C)C)cc1` reads “inactive”.
On the same count and under the same terms, as for `NC1CCCCC1N` (stereo not given), the entry is “inactive”; as for `CCCOCC(C)O` (stereo not given), “inactive”.
In the case of `Cc1ccc(C)c(S(=O)(=O)O)c1`, the Potency result was “inactive”.
Same read-out and setting: the result for `CCCCCCCCO` reads “inactive”; that for `C=CC(=O)NCOCCCC`, “inactive”; that for `O=C1C(N(CO)C(=O)NCO)N(CO)C(=O)N1CO` (stereo not given), “inactive”.
Still for that read-out and setting: the result for `NCCNCCNCCN` reads “inactive”; that for `COc1ccc(N)c(OC)c1`, “inactive”.
On the same count and under the same terms, the result for `O=C(Cl)c1ccc(C(=O)Cl)cc1` reads “inactive”.
As for `CC(=O)OC(C)(C)C1CC=C(C)CC1` (stereo not given), the Potency entry is “inactive”.
For the molecule `CC(=O)OCCC(C)C`, the Potency entry was “inactive”.
Turning to `CO[Si](CCCNCCN)(OC)OC`, the Potency result was “inactive”.
Still for that read-out and setting: as for `CCn1cc(C(=O)O)c(=O)c2cc3c(cc21)OCO3`, the entry is “inactive”; as for `CC1(C)[C@@H](O[C@H]2O[C@H](C(=O)O)[C@@H](O)[C@H](O)[C@H]2O[C@@H]2O[C@H](C(=O)O)[C@@H](O)[C@H](O)[C@H]2O)CC[C@]2(C)[C@H]3C(=O)C=C4[C@@H]5C[C@@](C)(C(=O)O)CC[C@]5(C)CC[C@@]4(C)[C@]3(C)CC[C@@H]12`, “inactive”.
Still for that read-out and setting: as for `CCCCCCCC(=O)O`, the entry is “inactive”; as for `CCCCCC(C)=O`, “inactive”; as for `COc1cc(NC(=O)CC(C)=O)c(OC)cc1Cl`, “inactive”.
Same read-out and setting: the result for `COCN(COC)c1nc(N(COC)COC)nc(N(COC)COC)n1` reads “inactive”; that for `Brc1ccc(Oc2ccc(Br)cc2)cc1`, “inactive”; that for `O=C(NCC1CCCCN1)c1cc(OCC(F)(F)F)ccc1OCC(F)(F)F` (stereo not given), “inactive”.
Regarding `CCOC(=O)c1ccc(O)cc1`, the Potency result is “inactive”.
For the molecule `Oc1ccc(Cc2ccccc2O)cc1`, the Potency entry is “inactive”.
For the molecule `COC(=O)/C=C\C(=O)OC`, the Potency result is “inactive”.
The same measure, in the same setting: the result for `Cc1ccc([N+](=O)[O-])cc1N` reads “inactive”; that for `CCOC(=O)CC(=O)OCC`, “inactive”; that for `OCC(O)CS` (stereo not given), “inactive”.
On the same count and under the same terms, as for `Cc1ccc(Cl)cc1`, the entry is “inactive”; as for `O=c1n(CCCN2CCN(c3cccc(Cl)c3)CC2)nc2ccccn12`, “inactive”; as for `Nc1cccc(N)n1`, “inactive”.
On the same count and under the same terms, as for `CC1(C)C(=O)N(Cl)C(=O)N1Cl`, the entry is “inactive”.
For the molecule `Cc1nnc(NS(=O)(=O)c2ccc(N)cc2)s1`, the Potency result was “inactive”.
On the same count and under the same terms, as for `CS(=O)(=O)c1ccc(Cl)cc1`, the entry is “inactive”; as for `Cc1ccccc1C=O`, “inactive”; as for `N#CCC(=O)O`, “inactive”.
The same measure, in the same setting: as for `OCc1ccc(Cl)cc1Cl`, the entry is “inactive”.
